Bioassay records deposited in PubChem by National Center for Advancing Translational Sciences (NCATS).
Only some compounds are listed: those with a hit (about 3.6% of all), similar ones and a draw of the others.
OvCa metastasis: ovarian cancer metastasis inhibition, 3D TME model; SKOV3ip1-GFP adhesion/invasion on 3D omental model, fluorescence; Potency, µM (doses to about 45.8 µM), inactives show at the highest dose activity change, negative = inhibition, most hits filed as inhibitors; 46,000 compounds, 0.1% hits;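 also: potency is read from the fitted curve at half-maximal effect; plate controls were DMSO wells for no effect and tomatine positive control wells for full effect; nearly all actives have a fitted effect of over 65% in size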
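qHTS, 4-pt dose (0.36-46 umol/L); SKOV3ip1-GFP, 1,200 cells/well, no FBS; primary omental fibroblast/mesothelial co-culture 48 h pre-grown; 2 h RT + 16 h 37 C; PBS wash, 4% PFA; GFP count 488/509 nm.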
mTORC1 inh: inhibitors of mTORC1 signaling in Tsc2-/- p53-/- MEF cells | Potency, µM (series often up to 38.3 µM), without a hit: top-dose activity change, negative = inhibition, hits mostly inhibitors | AID 493208 | Tsc2-/- p53-/- MEF, phospho-rpS6 immunofluorescence/PI, 24 h | 44,000 compounds, 0.78% hits;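 also: potency is read from the fitted curve at half-maximal effect; plate controls were DMSO for no effect and rapamycin for full effect; nearly all actives have a fitted effect of over 50% in size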
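Tsc2-/-, p53-/- MEFs (empty-vector stable line) in DMEM + 10% FBS were treated with compounds 24 h at 37 degree Celsius, fixed, and immunostained for phospho-rpS6 (Alexa-488) with propidium iodide counterstain. Laser-scanning cytometry gave % positive cells, normalized against 7.5 nM rapamycin and DMSO.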
NTMT1 inhibitor: NTMT1 methyltransferase inhibition; Q9BV86; NTMT1 MTase-Glo SAH luminescence, purified enzyme; Potency, µM (doses to about 114 µM), inactives show at the top dose activity change, negative = inhibition, hits mostly inhibitors; 59,000 compounds, 2.5% hits; AID 1645870;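 also: potency is read from the fitted curve at half-maximal effect; plate controls were DMSO vehicle for no effect and no enzyme for full effect; nearly all actives have a fitted effect of over 65% in size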
PMP22 txn prim: modulators of PMP22 gene transcription in S16 Schwann cells; S16 Pmp22-F2sN Schwann cells, FLuc/NLuc coincidence luminescence, 24 h; Potency, µM (titrated, usually from 57.5 µM), for inactives: top-dose activity change, negative = inhibition, hits mostly inhibitors; 43,000 compounds, 2% hits; active = clear falling dose curves in both reporters; inconclusive = both reporters move, but less clearly or upward; inactive = either reporter flat; the % is the NLuc reporter signal; also: potency is read from the fitted curve at half-maximal effect; % is scaled to controls: 0 for no effect and ±100 for the full control effect
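Transcriptional readout in edited S16(c9) cells: two luciferases reported from the Pmp22 locus, measured in turn after 24 h compound incubation.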
GALC G270D up: galactocerebrosidase G270D activity enhancement, cell-based. 145M-Twi-hGALC-G270D cells (Twitcher mouse brain line with human GALC G270D), HMU-beta-Gal fluorescence, 48 h. 45,000 compounds, 0.1% hits. P54803. Potency, µM (top dose mostly 57.5 µM), hits mostly activators; also: potency is read from the fitted curve at half-maximal effect; 0% is about no effect; nearly all actives have a fitted effect of over 65% in size
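Fluorogenic HMU-b-Gal hydrolysis (0.1 mM final, pH 5.2 citrate-phosphate with 1 mg/mL sodium taurocholate; carbonate stop buffer) measures mutant GALC activity after compound treatment of live 145M-Twi Twitcher brain cells stably carrying human GALC-G270D, with wild-type GALC line alongside; activation sought.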
S16 F2sN tox: toxic to S16 Pmp22-F2sN Schwann cells; S16 Pmp22-F2sN Schwann cells (luciferase reporters placed in the Pmp22 gene) viability, CellTiter-Glo, 24 h; Potency, µM (series often up to 57.5 µM), for the others: at the highest dose activity change, negative = cytotoxicity, hits mostly cytotoxic; 43,000 compounds, 0.48% hits; AID 1508642; also: potency is read from the fitted curve at half-maximal effect; % is scaled to controls: 0 for no effect and ±100 for the full control effect; nearly all actives have a fitted effect of over 65% in size
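S16 Schwann cells carrying the Pmp22-F2sN reporter, seeded in 1536-well format, were exposed to library compounds for 24 h at 37C. Viability was read as CellTiter-Glo luminescence after 15 min at room temperature.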
Sfp qHTS opt: inhibits purified B. subtilis Sfp PPTase; Potency, µM (doses to about 114 µM), inactives show at the top dose activity change, negative = inhibition, usual class: inhibitors; 230 compounds, 78% hits; shares compounds with NTMT1 inhibitor; purified Sfp PPTase enzyme activity, qHTS
Bsub HM489 growth: reduces growth of B. subtilis HM489 strain; Potency, µM (titrated, usually from 114 µM), for the others: top-dose activity change, negative = inhibition, usual class: inhibitors; B. subtilis HM489 (acpS-) growth, BacTiter-Glo, 5 h; shares compounds with NTMT1 inhibitor; 220 compounds, 50% hits
Sfp PPTase gel: inhibitors of Bacillus subtilis Sfp PPTase, gel-based followup; shares compounds with NTMT1 inhibitor; purified Sfp PPTase, gel-based product detection; Potency, µM (top dose mostly 250 µM), without a hit: at the highest dose activity change, negative = inhibition, actives largely listed as inhibitors; 220 compounds, 54% hits; AID 540355
Sfp inh gel: confirmation of Bacillus subtilis Sfp PPTase inhibitors; shares compounds with NTMT1 inhibitor; purified Sfp PPTase, gel-based product detection; Potency, µM (series often up to 250 µM), for inactives: at the top dose activity change, negative = inhibition, actives largely listed as inhibitors; 45 compounds, 90% hits; AID 602362
Sfp SAR2: Sfp phosphopantetheinyl transferase inhibition, SAR round 2; shares compounds with NTMT1 inhibitor; purified Sfp enzyme, PPTase activity, qHTS; 230 compounds, 87% hits; Potency, µM (doses to about 57.1 µM), for the others: at the top dose activity change, negative = inhibition, actives largely listed as inhibitors
hGST ctr: counter-screen for Sfp PPTase inhibitors: hGST A1-1 inhibition; shares compounds with NTMT1 inhibitor; 55 tested, under 10 active; Potency, µM (titrated, usually from 114 µM), for the others: top-dose activity change, negative = inhibition, most hits filed as inhibitors; hGST A1-1 enzyme activity counter-screen, qHTS
HSD17B4 inh: counter-screen for HPGD inhibitors: human HSD17B4 inhibition; shares compounds with NTMT1 inhibitor; purified HSD17B4, estradiol/NAD+, NADH fluorescence; Potency, µM (top dose mostly 57.1 µM), for inactives: top-dose activity change, negative = inhibition, usual class: inhibitors; 230 compounds, 10% hits; AID 743187
Target sequence (P51659 whole entry, looked up): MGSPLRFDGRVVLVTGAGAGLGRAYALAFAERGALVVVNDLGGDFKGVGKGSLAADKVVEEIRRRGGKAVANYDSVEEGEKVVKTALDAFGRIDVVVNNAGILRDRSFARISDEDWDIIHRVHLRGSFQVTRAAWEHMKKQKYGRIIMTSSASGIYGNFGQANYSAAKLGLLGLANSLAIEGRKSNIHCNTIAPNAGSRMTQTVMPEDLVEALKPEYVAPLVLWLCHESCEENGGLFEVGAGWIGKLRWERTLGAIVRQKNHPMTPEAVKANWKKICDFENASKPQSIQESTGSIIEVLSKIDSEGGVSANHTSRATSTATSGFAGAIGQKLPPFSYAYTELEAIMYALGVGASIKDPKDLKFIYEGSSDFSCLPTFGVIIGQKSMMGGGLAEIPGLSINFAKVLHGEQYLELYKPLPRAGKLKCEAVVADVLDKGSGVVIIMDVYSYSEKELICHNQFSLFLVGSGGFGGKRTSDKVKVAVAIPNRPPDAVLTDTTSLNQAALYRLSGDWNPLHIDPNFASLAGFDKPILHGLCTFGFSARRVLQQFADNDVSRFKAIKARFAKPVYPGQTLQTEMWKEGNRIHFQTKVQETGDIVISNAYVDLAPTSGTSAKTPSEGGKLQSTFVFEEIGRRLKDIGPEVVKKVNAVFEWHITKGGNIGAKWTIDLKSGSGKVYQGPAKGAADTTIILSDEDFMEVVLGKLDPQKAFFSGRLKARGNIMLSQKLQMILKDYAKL
ALDH1A1 inh: ALDH1A1 (human) inhibition, HPGD counter-screen; shares compounds with NTMT1 inhibitor; recombinant ALDH1A1, NADH fluorescence, propionaldehyde/NAD+; Potency, µM (series often up to 57.1 µM), inactives show top-dose activity change, negative = inhibition, hits mostly inhibitors; 230 compounds, 93% hits; AID 743195
NNMT counter: blocks human NNMT methyltransferase. Potency, µM (series often up to 57.1 µM), inactives show at the top dose activity, negative = inhibition, hits mostly inhibitors. 120 compounds, 10% hits. NNMT MTase-Glo luminescence, SAH detection. shares compounds with NTMT1 inhibitor
Active calls of the source: *; i = inactive; ? = inconclusive; . = no result shown; ! = not active in a repeat; [ ] = another dose, or the depositor's remark. Unless noted, calls follow the shape of the dose curve; as a rule, active = well fitted curve in the direction sought with a large enough effect; inconclusive = small, poorly fitted or top-dose-only effect, or another doubt; inactive = no such curve, though single readings can be large; an effect the other way counts as inactive or inconclusive.

SMILES | OvCa metastasis | mTORC1 inh | NTMT1 inhibitor | PMP22 txn prim | GALC G270D up | S16 F2sN tox | Sfp qHTS opt | Bsub HM489 growth | Sfp PPTase gel | Sfp SAR2 | HSD17B4 inh | ALDH1A1 inh | others
CCS(=O)(=O)c1ncc(N(Cc2ccccc2)Cc2ccco2)c(C(=O)Nc2cccc(Cl)c2C)n1 | -7% | 1% | 1% | -2% | i | -8% | . | . | . | . | . | .
Cc1cc(C)nc(NC(=S)N2CCN(c3ccc(Cl)c(Cl)c3)CC2)c1 | . | . | -9% | . | . | . | 2.1µM* | 5.9µM* | 12µM* | 0.91µM* | -29% | 8.6µM* | Sfp inh gel=3µM*;hGST ctr=?
Cc1ccnc(NC(=S)N2CC3CN(c4ncc(C(F)(F)F)cc4Cl)CC3C2)c1 (stereo not given) | . | . | ? | . | . | . | 0.58µM* | . | . | 1.3µM* | -2% | 0.38µM* | hGST ctr=-3%
Cc1cc(C)nc(NC(=S)N2CCN(c3ccc(F)c(F)c3F)CC2)c1 | . | . | ? | . | . | . | 2.1µM* | 21µM* | 7.9µM* | 1µM* | -23% | 9.6µM* | Sfp inh gel=2.4µM*;hGST ctr=-3%
Cc1ccc(CCn2c3c(c4cc(Cl)ccc42)CN(C)CC3)cn1 | . | . | ? | . | i | . | . | . | . | . | . | .
COC(=O)c1ccnc(NC(=S)N2CCN(c3cccc(C(F)(F)F)c3)CC2)c1 | . | . | . | . | . | . | 26µM* | 17µM* | 40µM* | 11µM* | 17µM* | 12µM*
Cc1ccnc(NC(=S)N2CCN(c3cccc(C(F)(F)F)n3)CC2)c1 | . | . | ? | . | . | . | 1.5µM* | 30µM* | 7.9µM* | 0.73µM* | -26% | 22µM*
C=C1CCC2C(C)(C)C(O)CCC2(C)C1CCC(C)CCO (stereo not given) | . | . | 9%[29.8 µM] | . | . | . | . | . | . | . | . | .
Cc1ccc(-n2nc3c(N4CCC(C(=O)NC(C)c5ccccc5)CC4)nnc(C)c3c2C)cc1 (stereo not given) | ? | -1% | ? | -4% | i | -10% | . | . | . | . | . | .
FC(F)(F)c1cnc(N2CCN(C(=S)Nc3cc(Cl)ccn3)CC2)c(Cl)c1 | . | . | ? | . | . | . | 9.4µM* | 12µM* | ? | 1.3µM* | -26% | 3.8µM*
O=C(/C=C/c1ccc(O)c(O)c1)O[C@H]1[C@H](OC2CCCCC2O)O[C@H](CO)[C@@H](O)[C@@H]1O (stereo not given in full) | . | . | 5%[29.8 µM] | . | . | . | . | . | . | . | . | .
COc1ccc(CCNC(=O)c2ccc(Nc3nc4ccccc4n4nnnc34)cc2)cc1OC | -17% | -1% | 16% | -13% | i | ? | . | . | . | . | . | .
Cc1cc(C)nc(NC(=S)N2CCN(c3ccncc3)CC2)c1 | . | . | ? | . | . | . | ? | -20% | -6% | 3.2µM* | 6% | 30µM*
Cc1ccnc(N(C)C(=S)N2CCN(c3cccc(C(F)(F)F)c3)CC2)c1 | . | . | -5% | . | . | . | ? | ? | ? | ? | -18% | 19µM*
CC(CCC1(O)OC2CC3C4CC=C5CC(O[C@@H]6O[C@H](CO)[C@@H](O[C@@H]7O[C@@H](C)[C@H](O)[C@@H](O)[C@H]7O)[C@H](O)[C@H]6O[C@@H]6O[C@@H](C)[C@H](O)[C@@H](O)[C@H]6O)CCC5(C)C4CCC3(C)C2C1C)CO[C@@H]1O[C@H](CO)[C@@H](O)[C@H](O)[C@H]1O (stereo not given in full) | . | . | 8%[12.6 µM] | . | . | . | . | . | . | . | . | .
COc1cc(/C=C/CO)cc(OC)c1O[C@@H]1O[C@H](CO[C@@H]2O[C@H](CO)[C@@H](O)[C@H](O)[C@H]2O)[C@@H](O)[C@H](O)[C@H]1O | . | . | 11%[29.8 µM] | . | . | . | . | . | . | . | . | .
Cc1ccc(CSc2ncc(Cl)c(C(=O)NCc3ccccc3)n2)cc1 | i | -4% | 10% | ? | i | 10% | . | . | . | . | . | .
CC1=C(C(=O)Nc2ccccc2)C(c2ccc(F)cc2)n2nc(SCc3cc(C)ccc3C)nc2N1 (stereo not given) | 36% | 0% | 4% | 2% | i | 3% | . | . | . | . | . | .
COc1cccc(NC(=S)N2CCN(c3ccc4ccccc4n3)CC2)n1 | . | . | -24%[57.5 µM] | . | . | . | 47µM* | ? | -70% | 36µM* | 27µM* | 24µM*
COCC1OC(OC(C)(C)C2CCC3(C)C=C(C4CCC5C4(C)CC(O)C4OC(C(C)(C)OC6OC(CO)C(O)C(O)C6NC(C)=O)CCC45C)CCC3O2)C(NC(C)=O)C(O)C1O (stereo not given) | . | . | -13%[12.6 µM] | . | . | . | . | . | . | . | . | .
